Screening data: PubChem BioAssay, ICCB-Longwood Screening Facility, Harvard Medical School
Shown are actives, neighbours in structure and some others; about 1.5% of the full set was active somewhere.
PV pol inh = inhibitors of poliovirus RNA polymerase binding and polymerization; poliovirus polymerase elongation, fluorescence polarization; active compounds read low; % elongation, % (compound at 16.7 µg/mL); 0.66% of 150,000 active; AID 588519; P03300; in the data active = % elongation below about 90%
MbtI inh = blocks the Mycobacterium tuberculosis siderophore enzyme MbtI | 0.89% of 100,000 active | purified MbtI enzyme, fluorescence intensity read-out | inhibition, % (concentration not given with the values); in the data active = inhibition mostly above about 56%, no sharp cut-off; inactive = mostly below about 77%
Target sequence (P9WFX0 whole entry, looked up): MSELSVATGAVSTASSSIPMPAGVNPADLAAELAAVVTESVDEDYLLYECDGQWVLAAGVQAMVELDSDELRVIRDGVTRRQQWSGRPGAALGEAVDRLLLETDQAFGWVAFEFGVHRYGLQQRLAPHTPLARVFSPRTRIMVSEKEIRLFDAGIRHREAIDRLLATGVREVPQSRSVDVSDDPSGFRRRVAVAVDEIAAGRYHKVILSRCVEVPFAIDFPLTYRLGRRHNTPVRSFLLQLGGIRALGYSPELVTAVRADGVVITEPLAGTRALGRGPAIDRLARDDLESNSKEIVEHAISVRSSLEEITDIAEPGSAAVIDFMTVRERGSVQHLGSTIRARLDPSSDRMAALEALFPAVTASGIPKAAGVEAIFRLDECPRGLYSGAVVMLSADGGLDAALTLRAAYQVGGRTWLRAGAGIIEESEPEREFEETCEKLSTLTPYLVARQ
Mtb MenB inh = inhibitors of Mycobacterium tuberculosis MenB enzyme; MenB enzyme assay, absorbance read-out; 0.43% of 100,000 active; inhibition, % (no concentration beside the values); AID 540299; P9WNP5; in the data active = inhibition above about 21%, passing the limit was not always enough
AID504770 = E. coli YBA685 growth inhibition, screen for V. cholerae RctB inhibitors; E. coli YBA685 rctB-dependent plasmid, OD600 growth, 3 h; active compounds read low; z-score (test concentration not listed); 0.27% of 130,000 active; in the data active = z-score below about -2, passing the limit was not always enough
* = called active by the depositor; nt = no result shown; ! = a repeat was not active.

SMILES | PV pol inh | MbtI inh | Mtb MenB inh | AID504770
Nc1ccc(C(=O)O)c(O)c1 | 99 | -50 | 8 | -0.05
CCN(c1ccccc1)S(=O)(=O)c1ccc(Cl)cc1 | 102 | -11 | -53 | 0.25
CC1CCN(C(=S)c2ccc(O)cc2)CC1 | 100 | 99* | -12 | -1
O=C(Sc1ccc(C(F)(F)F)cn1)/C(=C\c1cccs1)c1ccsc1 | 104 | 4 | -3 | -0.85
CC1=C(NN(C)c2cccc(Cl)c2)C(=O)N(C2CCCCC2)C1 | 100 | nt | -28 | 0
CCOC(=O)c1c(N)sc(N)c1C(=O)OCC | 98 | 97* | 1 | -0.7
O=C(CC12CC3CC(CC(C3)C1)C2)NCC(=O)Nc1cccnc1 | 99 | -11 | -1 | -0.5
O=C(Cc1cccc(C(F)(F)F)c1)Nc1nccs1 | 111 | -13 | -15 | -0.5
CCCCCC(=O)Nc1cc2c(cc1C(=O)O)OCCO2 | 101 | 7 | 7 | -0.2
O=C(Cn1c(C(=O)NCc2ccco2)cc2sccc21)c1ccccc1 | 104 | 12 | 24* | 1.1
CCCCCn1c(SCC(=O)N2CCC(C(=O)O)CC2)nc2ccccc21 | 101 | 0 | -41 | 0.55
NNC(=O)c1cc(=S)nc[nH]1 | 97 | 99* | -35 | -1.3
CCCc1ccc(OCC(=O)Nc2scc(-c3cccs3)c2C(=O)OC)cc1 | 74* | nt | nt | nt
COc1cccc(C2NS(=O)(=O)N=C3CCCCCN32)c1OC(F)F (centres undefined) | 103 | 3 | -13 | -0.2
O=C(O)c1ccc(CNCc2ccc(F)cc2)s1 | 100 | -6 | 11 | 0.35
CCN(CC)C(=S)Nc1ccc2oc(N(C)C)nc2c1 | 90* | nt | -7 | -0.5
Oc1cccc(-c2nc(-c3ccccc3)c3ccccn23)c1 | 89* | 5 | nt | 1.2
CC(C)CCNC(=O)Nc1cn(C)c(=O)c2ccccc12 | 100 | -22 | -25 | -0.45
C=CCN(CC=C)Cn1nc(Nc2ccccc2F)sc1=S | 107 | 99* | 3 | 0.35
Brc1ccccc1C=Nc1cccc2cnccc12 | 81* | 3 | nt | 2.1
Cc1cc(NC(=O)c2cc3c(s2)-c2ccccc2S(=O)(=O)C3)no1 | nt | nt | nt | -0.2
Cc1ccccc1N1C(=O)NC(=O)/C(=C\C=C\c2ccco2)C1=O | 104 | 66* | -129 | -0.75
COC(=O)c1c(NC(=O)CSc2nc(-c3ccco3)cc(C(F)(F)F)n2)sc2c1CCCC2 | 99 | 57* | -5 | 0.1
CC(=O)OCC(=O)NCc1ccccc1Cl | 100 | -13 | -35 | -0.25
CCCOC(=O)c1c(NC(=O)CSc2nc(-c3ccco3)cc(C(F)(F)F)n2)sc(C(=O)N(C)C)c1C | 99 | 37 | -3 | -0.1
SMILES | PV pol inh | MbtI inh | Mtb MenB inh | AID504770
O=c1nc2ccccn2c2c1c(=O)[nH]c1ccccc12 | 102 | 3 | 62* | 0.1
Cc1ccc(/C=C2/NC(=O)N(Cc3ccc(Br)cc3)C2=O)o1 | 102 | 63 | -26 | 2
O=c1[nH]nc2c3c(cccc13)-c1ccccc1-2 | 99 | 1 | 58* | 1
C1=C(C23CC4CC(CC(C4)C2)C3)SC2=NCCN12 | 99 | 69* | -7 | 0.2
Nc1ncc(N=Nc2cc(C(=O)O)cc(C(=O)O)c2)s1 | 82* | 19 | -273 | 0
CC(=O)Oc1c(Br)cc2oc(=O)sc2c1Br | 99 | 91* | -65 | 0.5
CC1=C/C(=N\Nc2nncc3ccccc23)CC1 | 106 | 7 | -47 | -0.45
O=C(CCNc1nc(-c2ccccc2)nc2ccccc12)N1CCCC1 | 98 | 25 | -18 | -0.3
O=C1NC(=Nc2ccccc2)S/C1=C/C=C/c1ccco1 | 106 | 1 | -164 | -0.35
Cc1ccc(Cl)cc1N1CCN(C(=O)C2CCCN2c2nnc(N3CCCC3=O)s2)CC1 (centres undefined) | 105 | 2 | -26 | 1.7
Cc1ccc2oc(=O)n(CC(=O)c3ccc(F)cc3)c2c1 | nt | nt | nt | 0.25
O=c1oc2cc3occ(-c4ccccc4)c3cc2c2c1CCC2 | 100 | -2 | 2 | 1.9
Cc1ccc(/C=C/C2=CC(=C(C#N)C#N)CC(C)(C)C2)o1 | 151 | 15 | -36 | -0.5
CN1CCCN(C(=O)c2ccc(S(=O)(=O)N3CCCCC3)cc2)c2nc3ccccc3nc21 | 106 | -3 | -31 | -0.1
NC(=S)Cc1ccc(CC(N)=S)o1 | 95 | 82* | -23 | 0.15
Cn1c(COc2ccccc2)n[nH]c1=S | 102 | 65*! | -42 | -0.5
C=CCN(CC(N)=O)S(=O)(=O)c1ccccc1C(F)(F)F | 104 | -29 | 10 | -0.2
Cn1cc(NC(=O)NC2CCCCC2)c2ccccc2c1=O | 22* | -5 | -25 | 1.2
CCCNC(=O)Nc1ccccc1N1CCCCC1 | 97 | -9 | 10 | -0.6
O=c1[nH]c(CN2CCC(Cc3ccccc3)CC2)nc2ccccc12 | nt | nt | nt | 0.3
CCOC(=O)c1oc2ccc(S(=O)(=O)Nc3noc4ccccc34)cc2c1C | 103 | 30 | 0 | 0.3
O=C(CN1CCN(S(=O)(=O)c2cccs2)CC1)Nc1ccccc1Oc1ccccc1 | 103 | -9 | -17 | -1.1
CCCOC(=O)c1c(NC(=O)C(C)Sc2nc(-c3ccccc3)cc(C(F)(F)F)n2)sc(C(=O)N(C)C)c1C (centres undefined) | 99 | nt | nt | nt
Oc1ccc(C(=S)N2CCN(Cc3ccccc3)CC2)cc1 | 98 | 94* | -15 | -0.4
C/C(=N\NC(=Nc1ccccc1)c1ccccn1)c1ccccn1 | 99 | 65* | -79 | 1.3
SMILES | PV pol inh | MbtI inh | Mtb MenB inh | AID504770
COc1ccc2c(CNCCc3ccccc3OC)c(C(=O)O)n(C)c2c1 | 103 | -18 | -6 | -0.35
CCN1CCC2(CC1)N=C(c1ccccc1)C(=S)N2 | 104 | 77* | -23 | -1
CC1CCC[S+](c2cc(O)ccc2O)C1 (centres undefined) | 101 | 101* | 7 | -0.85
CCc1ccc(NC(=O)Nc2cn(C)c(=O)c3ccccc23)cc1 | 70* | nt | nt | nt
CCN(CC)c1ccc(C=C2C(=O)OC(c3ccccc3)OC2=O)cc1 (centres undefined) | 115 | nt | -8 | -0.7
O=C(Cn1[nH]c(=O)c2ccccc2c1=O)N1CCSC1=NCc1ccccc1 | 90* | -19 | 2 | -0.1
Cc1ccc(SC#N)c(N)n1 | nt | nt | nt | -2.5*
c1ccc(OCCSc2nc3ccccc3[nH]2)cc1 | 101 | -1 | -1 | 0.25
CCN(CC)c1ccc(C=C2C(=O)OC3(CCCC3)OC2=O)cc1 | 110 | 72* | -96 | -0.1
CC(CCc1ccccc1)NC(=O)CN1CC(C)OC(C)C1 (centres undefined) | 103 | -7 | -10 | 0
COC(=O)c1sc(NC(=O)COc2ccc(OC)cc2)c(C#N)c1C | 83* | nt | -20 | -0.5
COC(=O)C1=C(C)NC(=O)/C1=C\c1ccc(C)cc1 | 101 | 14 | -58 | 2.6
Cc1nn(-c2ccccc2)c(Cl)c1C1N2CCCN1CC2 (centres undefined) | 102 | 3 | 33* | 1.2
COCCN1C(=O)C=CC1=O | 100 | 62* | nt | -3.5*
O=C(c1cc(=O)[nH]c2ccccc12)N1CCCc2ccccc21 | nt | -2 | -5 | -0.5
CNC(=O)/C(=C\c1ccco1)NC(=O)c1ccccc1 | nt | nt | nt | -0.85
CSc1ccc(CCNC(=O)Nc2cn(C)c(=O)c3ccccc23)cc1 | 45* | -6 | -28 | 2.1
COc1ccccc1N1C(=O)NC(=O)/C(=C\C=C\c2ccco2)C1=O | 99 | 73* | -183 | -0.6
CC1(C)N([O-])c2ccccc2[N+]1=O | 96 | 25 | -41 | -4*
